Tests used:
[1] = biological target: T1, Aspartate--tRNA(Asp/Asn) ligase (Mycobacterium tuberculosis (strain ATCC 25618 / H37Rv)) (UniProt P9WFW3); experiment: Assay for Asp RNA synthetase-1 from Mycobacterium tuberculosis; type: functional; set-up: scale not given: direction of the effect not stated beside the values; conditions: 30 µM; note: in the data most compounds retested in dose-response had high values
T1 sequence (whole entry): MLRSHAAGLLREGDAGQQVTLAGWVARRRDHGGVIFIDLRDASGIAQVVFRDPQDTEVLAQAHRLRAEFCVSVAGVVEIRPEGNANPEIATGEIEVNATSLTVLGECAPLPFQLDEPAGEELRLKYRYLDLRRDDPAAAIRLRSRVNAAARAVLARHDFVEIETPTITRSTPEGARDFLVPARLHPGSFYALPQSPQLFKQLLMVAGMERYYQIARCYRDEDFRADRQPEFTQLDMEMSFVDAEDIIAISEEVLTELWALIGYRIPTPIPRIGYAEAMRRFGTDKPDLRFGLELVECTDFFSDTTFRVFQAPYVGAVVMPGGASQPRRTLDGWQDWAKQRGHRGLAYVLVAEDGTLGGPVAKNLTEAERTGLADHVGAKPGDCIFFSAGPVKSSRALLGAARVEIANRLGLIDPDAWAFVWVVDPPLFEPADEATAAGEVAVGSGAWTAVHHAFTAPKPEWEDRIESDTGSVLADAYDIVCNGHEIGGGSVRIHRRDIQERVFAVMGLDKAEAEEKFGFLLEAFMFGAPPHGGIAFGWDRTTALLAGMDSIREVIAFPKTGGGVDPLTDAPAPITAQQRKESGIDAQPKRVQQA

[2] = biological target: Shiga toxin 2 (Escherichia coli O157:H7) (UniProt P09385+P09386); experiment: E. coli 0.157:H7 Shiga Toxin SOP - stx2 screening assay; type: functional; set-up: scale not given: direction of the effect not stated beside the values; conditions: 30 µM

Structure (SMILES)	Percent Effect [1]	Percent Effect [2]
Cc1ccc(C(=O)N2CCN(Cc3ccsc3)CC2)n1C	1.28%	3.04%
CC(Oc1ccccc1C(F)(F)F)C(=O)NCCC(=O)N(C)C (stereo not given)	-1.14%	8.25%
CN1CCOC(CNCc2cccc(OCC(F)(F)F)c2)C1 (stereo not given)	-2.34%	2.68%
CC(=O)N(Cc1noc(C2CC2)n1)C1CCN(Cc2nccn2C)C1 (stereo not given)	-4.37%	12.9%
CCCc1n[nH]c(C2CN(CCn3cccn3)CCO2)n1 (stereo not given)	3.43%	6.67%
COc1ncccc1C(=O)Nc1nc2c(s1)CN(S(=O)(=O)C1CC1)CC2	-4.8%	-20%
CCS(=O)(=O)NCCNC(=O)c1cc(Cl)c2c(c1)OCCCO2	5.01%	-2.3%
CC(CNc1cncc(-n2cccn2)n1)N(C)c1ccccc1 (stereo not given)	2.34%	7.51%
Cc1cc(C[S+]([O-])CC(=O)NCC(C)C)no1 (stereo not given)	-2.03%	4.91%
Cc1ccc([C@]2(O)CC[C@H]3CN(Cc4cccc(Cl)c4Cl)C[C@H]32)nc1	7.16%	6.78%
Cc1c(F)cccc1CN1CCn2nc(CNC(=O)N(C)C)cc2C1	0.386%	-49.9%
Cc1cccc(CN2C(=O)CCC23CCN(c2ncc(F)cn2)CC3)n1	-0.66%	-5.21%
CCc1ncc(C(=O)N2CCOCC2c2c(C)n[nH]c2C)s1 (stereo not given)	2.97%	7.37%
Cc1cnn(CCNCc2ccccc2C#N)c1	-1.14%	12.5%
CC(C)NC(=O)c1nnn(-c2cccc(C(F)(F)F)c2)c1C1CC1	-2.65%	8.87%
Cc1nc(C2CCCN2CCCNS(C)(=O)=O)no1 (stereo not given)	-0.167%	23.5%
COc1ccccc1C(=O)N1CC(Cc2nccc3ccn(C)c23)C1	-0.878%	-11.7%
COc1ccc(Br)c(C(=O)NCC2CCN(C(=O)c3ccoc3)CC2)c1	-5.03%	0.84%
O=C(NCCCn1nc2ccccn2c1=O)NC1CCC(O)CC1 (stereo not given)	4.86%	-44.5%
CC(C)S(=O)(=O)NCC1CCCN(C(=O)c2cccnc2)C1 (stereo not given)	-0.834%	-4.9%
CNS(=O)(=O)c1cc(C(=O)NC2CCOc3ccccc32)cc(C)c1C (stereo not given)	-2.19%	3.19%
CC(C)NC(=O)N1CCC(n2ccc(C(F)(F)F)n2)CC1	-2.88%	-0.886%
CN(C)c1ncccc1CNC(=O)N1CCCC1CN1CCCCC1 (stereo not given)	-2.19%	-17.9%
Cn1cnc2c1CCN(Cc1nc(COc3ccc(F)cc3)no1)C2	2.19%	19%
c1cc(CN2CCCC(c3noc(C4CC4)n3)C2)no1 (stereo not given)	-0.285%	4.12%

Structure (SMILES)	Percent Effect [1]	Percent Effect [2]
Cc1ccc(N2CCC3(CCCN(C(=O)c4cccnc4)C3)C2)nn1 (stereo not given)	8.13%	-11%
Cc1nn(C)cc1CCC(=O)N1CCCC(n2cncn2)C1 (stereo not given)	-2.1%	12.3%
COC(=O)N1C[C@H]2CC[C@@H]1CN(Cc1cscn1)C2	-3.45%	17.3%
CC(C)c1nc(CCNC(=O)NCc2ccnc(N(C)C)c2)cs1	-0.713%	-13.1%
N#Cc1ccnc(N2CCN(Cc3cccc(F)c3)CC2)c1	-3.46%	12.2%
CCc1nnc2n1CCN(C(=O)c1cc3cc(F)ccc3[nH]1)C2	-1.91%	-31.4%
Cc1ccc(NC2CCN(C(=O)COc3cccnc3)CC2)nn1	-4.47%	-129%
O=C(NCc1ccco1)[C@H]1C[C@H]2OCC[C@H]2N(C(=O)c2ccco2)C1	3.58%	6.55%
Cc1noc(C)c1CN1CCN(C(=O)Cn2cncn2)CC1	3.12%	7.4%
Cc1cnn(CC2CCCCN2C(=O)c2ccnc(N(C)C)c2)c1 (stereo not given)	1.07%	16.2%
CCN1CCN(C(=O)CCc2c(C)noc2Cl)CC1	0.983%	28.8%
CC1CCCN(C(=O)c2csc(S(N)(=O)=O)c2)CC1 (stereo not given)	0.324%	-19.1%
Cc1ccc2oc(C(=O)N3CCc4nnc(N(C)C)cc4C3)cc2n1	1.25%	-14.3%
CCC1CN(Cc2ccccc2)CCN1Cc1nnc(C2CCC2)o1 (stereo not given)	-4.92%	-9.86%
CCN(Cc1nc2c(cnn2C)c(=O)[nH]1)Cc1cccs1	-1.27%	5.32%
Cc1nnc([C@@H]2CC[C@@H]3[C@@H](CCN3S(=O)(=O)c3cccnc3)O2)o1	7.29%	8.32%
O=C(N[C@@H]1CN(Cc2ccsc2)[C@@H]2CCCO[C@@H]21)C1CC1	-0.611%	-18.9%
Cc1cccc(C(=O)N2CCN(S(C)(=O)=O)[C@@H](C)C2)c1C	-3.1%	-11.5%
CC(=O)N(Cc1noc(C)n1)C1CCN(Cc2cc(C)on2)C1 (stereo not given)	4.07%	11%
Cn1ccnc1CNC(=O)N1CCCC(Cc2nccn2C)C1 (stereo not given)	0.605%	-13.5%
COc1ccc(OCC(=O)NS(=O)(=O)c2cc(F)ccc2F)cc1	-1.01%	-20.6%
Cc1ccccc1N1CCN(C(=O)c2ccc[nH]2)C(C)C1 (stereo not given)	-2.33%	24.5%
COC(=O)CCC(=O)N1CCc2[nH]nc(-c3ccc4c(c3)OCO4)c2C1	-1.06%	-8.22%
Cc1oc(C)c(C(=O)NCc2ccccc2S(=O)(=O)N(C)C)c1C	-6.28%	37.9%
Cc1ccc(CNC(=O)NCCCn2nc3ccccn3c2=O)s1	7.2%	0.512%

Structure (SMILES)	Percent Effect [1]	Percent Effect [2]
Cc1cc(NS(=O)(=O)c2ccccc2F)ccc1-n1cccc1C(=O)O	6.98%	0.354%
Cc1nc(NCCc2ccc(Cl)cc2)cc(C(=O)N2CCCCC2)n1	12.4%	-69.6%
O=C(C1CCC1)N1CCC2(COCc3cnc(N4CCOCC4)nc32)C1 (stereo not given)	2.45%	-34.1%
CN1CCCC2(CCN(C(=O)CCn3cncn3)C2)C1=O (stereo not given)	-4.51%	27.3%
CCc1ncnc2c1CCN(C(=O)N1CCCC1)CC2	1.98%	-14%
Cc1csc([C@@H]2C[C@@H]3CCN(C(=O)c4cc(C)on4)C[C@H]3O2)n1	0.801%	-17.6%
CN1CCOC(CNC(=O)Cc2ccccc2F)C1 (stereo not given)	-1.99%	-8.98%
COc1cccc(CN2CCN(C(=O)CN3CCOCC3)CC2)n1	-3.48%	-2.5%
Cc1ccccc1CN(C)Cc1nc2c(cnn2C)c(=O)[nH]1	0.633%	-4.87%
CCc1cc(N[C@H]2CC[C@H](O)CC2)n2nc(C)c(C)c2n1	1.45%	-12.4%
NC(=O)Cc1ccc(NC(=O)C2CCOCC2)cc1	1.11%	20.8%
Cc1ccc(CC(=O)N2CC[C@@H]3CN(CCN(C)C)CCO[C@@H]3C2)cc1	6.89%	-3.9%
CC(=O)Nc1nc(C(=O)N2CCCC2c2noc(C)n2)cs1 (stereo not given)	0.425%	-22.5%
Cc1nc(C2CCCN(C(=O)c3ccc(N4CCCC4)nc3)C2)no1 (stereo not given)	-2.58%	-1.41%
Cc1cc(CN2CCN(C(=O)CCc3cccc(F)c3F)CC2)on1	-2.44%	-2.21%
CCc1n[nH]c(C2CN(C(=O)c3nc(C)ncc3Cl)CCO2)n1 (stereo not given)	0%	-0.974%
CN1CCCc2cc(CNC(=O)c3ccncc3)ccc21	-7.79%	-75.2%
CN(C)[C@@H]1CCN(C(=O)c2ccsc2)[C@H]1Cc1cnn(C)c1	-0.691%	-4.3%
CC(C)[C@H](NC(=O)NC1CCS(=O)(=O)C1)C(=O)NCc1ccccc1Cl (stereo not given in full)	0.145%	-30%
O=C(CCN1CCCN(c2nccs2)CC1)NCC1CCCCC1	-3.75%	-2.79%
COCCC1COC2(CCN(C(=O)c3ccco3)CC2)C1 (stereo not given)	-0.368%	-2.25%
Cc1nn(C)c(C)c1CC(=O)N1CCCC(n2ccnc2)C1 (stereo not given)	-4.83%	12.9%
CC(NC(=O)NCC1(c2ccc(F)cc2)CCC1)c1nncn1C (stereo not given)	2.25%	32.9%
CNc1cc(CCNC(=O)c2cccnc2)nc(-c2ccncc2)n1	-1.03%	2.08%
Cc1cnn(CC(C)NCc2nc(-c3cccnc3)no2)c1 (stereo not given)	1%	-15.5%

Structure (SMILES)	Percent Effect [1]	Percent Effect [2]
CC(C)c1nccn1C1CCCN(C(=O)c2ccc3[nH]nnc3c2)C1 (stereo not given)	-3.89%	-22.6%
NC(=O)CSCCC(=O)N1CCCC1c1ccsc1 (stereo not given)	-7.94%	6.46%
O=C(COc1coc(CN2CCOCC2)cc1=O)c1ccc(Cl)cc1	4.37%	-57.8%
CC(C)c1csc(C2CCCN(C(=O)Cn3ccccc3=O)C2)n1 (stereo not given)	-3.63%	-29.5%
COc1ncccc1CN1CCn2c(Cn3cncn3)cnc2C1	-2.81%	-13.9%
COc1cc(C)sc1C(=O)N1CCC(Nc2cccnc2)CC1	-3.37%	-50.2%
COCc1nc(C(=O)N2CCCCC2Cn2cccn2)cs1 (stereo not given)	1.01%	16.6%
COC(=O)c1sccc1S(=O)(=O)N1CCC(Oc2ncccc2Cl)CC1	-5.87%	4.83%
Cc1ccc2c(c1)c(CNC(=O)C1CCN(C(C)C)CC1)nn2C	-0.814%	-2.96%
Cc1nc(CNC(=O)NCC(O)c2cccc(Cl)c2)cs1 (stereo not given)	1.01%	-16.9%
COCC1CN(C(=O)CNC(C)=O)Cc2ncnn2C1 (stereo not given)	0.773%	-26.6%
CCN1CC(C(=O)NC(C)(C)CNC(=O)OC(C)(C)C)CC1=O (stereo not given)	4.36%	15.4%
Cc1noc(C)c1C(=O)N1C[C@H]2CCC[C@@]2(COc2ccccn2)C1	4.65%	2.11%
CC(C)NC(=O)c1sccc1N(C)S(=O)(=O)c1ccc(Cl)cc1	4.25%	-18.9%
CCCS(=O)(=O)N1CCOCC2(CCN(c3ccccn3)C2)C1 (stereo not given)	-2.85%	-23.9%
CN(CC1(O)CCCCC1)C1CCCN(Cc2noc(C3CC3)n2)C1 (stereo not given)	-2.39%	23.8%
CCS(=O)(=O)N1CCC(c2nc3ccc(-c4ccccc4)cn3n2)CC1	0.251%	-35.2%
Cc1ccc(C)c(OCCN2CCC(N3CCNC3=O)CC2)c1	0.583%	-1.43%
CCc1ccc(O)c(C(=O)NC2CCN(C(=O)OC)CC2)c1	-2.88%	-48.7%
Cc1ccc(CN2CCC3(CC(C(=O)NCC4CC4)=NO3)C2)cc1C (stereo not given)	7.45%	-15.5%
O=C(NCCn1ccnc1)NCC(c1ccco1)N1CCCCC1 (stereo not given)	1.79%	22.2%
CSCc1cccc(S(=O)(=O)N2CCC(C)CC2)c1	-1.92%	4.74%
COc1cc(C(=O)Nc2nc(C)no2)ccc1C	-0.143%	-2.1%
Cc1cc(N2CCC(Cc3ccccc3)CC2)nc(-c2ccncc2)n1	-0.602%	-32.9%
CCn1nc(C)c2ncnc(NCCCN3CCOCC3)c21	-3.37%	-33.6%

— ChEMBL document CHEMBL3988442, “University of Dundee, Small-Polar-MMV Screening Library” (2021)
